Among the data in PubChem BioAssay (EPA / NIEHS) are outcome and AC50 values, retold here.

“And” between values parts separate entries of the source, which are not always exact repeats. Identical values can stand only once. Some structures have more than one record in an assay (separate samples or runs), and their calls can disagree. The source made the active and inactive calls. The calls were made as follows: active = hit-call score of the fitted dose curve at least 0.9, where 1 is the maximum; inactive = score below 0.9.

Sequence of X-box-binding protein 1 (Homo sapiens) (P17861 whole entry, looked up): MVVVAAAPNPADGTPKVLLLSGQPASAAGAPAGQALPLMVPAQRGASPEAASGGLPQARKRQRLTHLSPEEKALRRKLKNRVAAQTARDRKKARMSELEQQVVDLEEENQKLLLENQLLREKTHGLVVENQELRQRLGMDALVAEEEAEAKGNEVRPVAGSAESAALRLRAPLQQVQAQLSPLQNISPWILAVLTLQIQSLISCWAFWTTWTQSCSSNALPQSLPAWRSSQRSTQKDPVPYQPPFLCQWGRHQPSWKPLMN

For the assay, the target named is X-box-binding protein 1 (Homo sapiens) (UniProt P17861). In words: ATG_Xbp1_CIS: Attagene CIS-FACTORIAL HepG2 Assay for human X-box Binding Protein 1 (XBP1) (AID 2282972). Conditions: HepG2 XBP1 cis-element reporter, Attagene multiplex; actives raise or lower the signal. As for the experimental part:
ATG_CIS is a cell-based, multiplexed-readout assay that uses HepG2, a human liver cell line, with measurements taken at 24 hours after chemical dosing in a 24-well plate.ATG_Xbp1_CIS is one of 52 assay component(s) measured or calculated from the ATG_CIS assay. It is designed to make measurements of mRNA induction, a form of inducible reporter, as detected with fluorescence intensity signals by Reverse transcription polymerase chain reaction (RT-PCR) and Capillary electrophoresis technology.Data from the assay component ATG_Xbp1_CIS was analyzed into 1 assay endpoint. This assay endpoint, ATG_Xbp1_CIS, was analyzed with bidirectional fitting relative to DMSO as the negative control and baseline of activity. Using a type of inducible reporter, measures of mRNA for gain or loss-of-signal activity can be used to understand the reporter gene at the transcription factor-level as they relate to the gene XBP1. Furthermore, this assay endpoint can be referred to as a primary readout, because this assay has produced multiple assay endpoints where this one serves a reporter gene function. To generalize the intended target to other relatable targets, this assay endpoint is annotated to the dna binding intended target family, where the subfamily is basic leucine zipper.
Human liver HepG2 cells are transiently transfected with multiple reporter transcription units (MRTUs) in 6-well plates using FuGene 6 reagent (Roche; 3 ml FuGene/1 mg DNA). The MRTU constructs are regulated by a cis-regulating element (promoter). […] A major difference between the CIS and TRANS system is that in CIS activities of endogenous TFs are measured, whereas the TRANS assay evaluates changes in activities of exogenous, chimeric NR-Gal4 proteins. […] At the end of 24 hour incubation, total RNA was isolated using TriZol reagent (Invitrogen). The isolated RNA is then reverse-transcribed using oligo(dT) primer and Mo-MLV reverse transcriptase (Invitrogen) with DNAse I (Ambion) treatment for 30 min. The one-tenth of the produced cDNA was amplified by PCR using Taq DNA polymerase (Invitrogen) and two reporter sequence-specific primers. The PCR products were fluorescently labeled by primer extension with 6-arboxyfluorescein (6-FAM) 5'-labeled reporter sequence-specific primer (2 min at 95 C, 20 s at 68 C and 10 min at 72 C) and these products were digested with 5U of HpaI (New England Biolabs) for 2h at 37 C. The fragments were purified using Qiaquick PCR columns (Qiagen), analyzed on an ABI 3130xL genetic analyzer (Applied Biosystems) with peak positions identified by using a set of X-rhodamine (ROX)-labeled MapMarker1000 molecular weight standards (BioVentures). The raw capillary electrophoresis data was processed using Attagraph software (Attagene).
As to `CCCCCCCCCc1ccc(O)cc1`, the compound was classed as inactive and the AC50 is 32.8 µM (active).

Regarding `Clc1ccc(C(Cl)(Cl)Cl)cc1`, the outcome was inactive.

On to `CCCCCCOC(=O)c1ccccc1C(=O)OCCCCCC`, for which the compound was called inactive.

For the compound `Oc1ccc(C(c2ccc(O)cc2)(C(F)(F)F)C(F)(F)F)cc1`, the outcome was inactive; the AC50 was 18.1 µM (active) and 17.3 µM (active) and 17.8 µM (active).

Consider `CCC(C)(c1ccc(O)cc1)c1ccc(O)cc1`, for which the result was inactive; the AC50 is 54.8 µM (active) and 52.7 µM (active) and 16.7 µM (active).

Turning to `COc1ccc(O)c(C(C)(C)C)c1`, the AC50 is 100 µM (active).

For the compound `O=C(O)C(F)(F)C(F)(F)C(F)(F)C(F)(F)C(F)(F)C(F)(F)C(F)(F)C(F)(F)C(F)(F)F`, the AC50 was 50.8 µM (active) and 50 µM (active); the result was inactive.

On to `O=S(=O)(O)C(F)(F)C(F)(F)C(F)(F)C(F)(F)C(F)(F)C(F)(F)F`, for which the outcome was inactive.

Regarding `O=C(O)C(F)(F)C(F)(F)C(F)(F)C(F)(F)C(F)(F)C(F)(F)C(F)(F)C(F)(F)F`, the AC50 was 150 µM (active) and 39.2 µM (active); the compound was called inactive.

With `Sc1ccccc1`, the compound was classed as inactive.

As for `ClC1=C(Cl)[C@]2(Cl)[C@@H]3[C@@H]4C[C@@H]([C@H]5O[C@@H]45)[C@@H]3[C@@]1(Cl)C2(Cl)Cl`, the call was inactive.

Turning to `ClC1=C(Cl)[C@]2(Cl)[C@@H]3[C@@H](Cl)[C@H]4O[C@H]4[C@@H]3C1(Cl)C2(Cl)Cl`, the AC50 is 36.5 µM (active).

As for `Cc1ccccc1[N+](=O)[O-]`, the call was inactive.

Turning to `O=C(O)C(F)(F)C(F)(F)C(F)(F)C(F)(F)C(F)(F)F`, the compound was classed as inactive.

Take `ClC1=C(Cl)[C@]2(Cl)[C@@H]3[C@H]4C[C@H]([C@@H]5O[C@H]45)[C@@H]3[C@@]1(Cl)C2(Cl)Cl`: the result was inactive.

`CO/C=C(/C(=O)OC)c1ccccc1COc1cccc(C(F)(F)F)n1`: the AC50 was 7.76 µM (active).

Regarding `CC#Cc1cc(C)nc(Nc2ccccc2)n1`, the result was inactive.

On to `CCC(C)(CC)c1cc(NC(=O)c2c(OC)cccc2OC)on1`, for which the outcome was inactive.

Turning to `Clc1ccc(C(c2ccccc2Cl)C(Cl)(Cl)Cl)cc1` (stereo unspecified), the AC50 is 70.5 µM (active) and 101 µM (active) and 46.4 µM (active); the compound was classed as inactive.

Turning to `O=C(NC(=O)c1c(F)cccc1F)Nc1cc(Cl)c(OC(F)(F)C(F)F)c(Cl)c1`, the result was inactive.

In the case of `Oc1ccc(Cl)cc1Cl`, the result was inactive.

On to `Nc1ccc(-c2ccc(N)cc2)cc1`, for which the result was inactive.

For the compound `Cc1ccc(O)c(C)c1`, the result was inactive.

With `CC(C)(c1ccccc1)c1ccc(O)cc1`, the compound was called inactive; the AC50 is 52.7 µM (active) and 52.2 µM (active).

For `C=CC(N)=O`, the compound was called inactive.

Regarding `Oc1c(Cl)c(Cl)c(Cl)c(Cl)c1Cl`, the AC50 was 29.5 µM (active) and 19 µM (active) and 74.2 µM (active).

Take `Nn1cnnc1`: the compound was called inactive.

Consider `CC1=C2C[C@H]3[C@@H](CC=C4C[C@@H](O)CC[C@@]43C)[C@@H]2CC[C@]12O[C@@H]1C[C@H](C)CN[C@H]1[C@H]2C`, for which the call was inactive.

For `CCCCCCCCCC[N+](C)(C)CCCCCCCCCC`, the compound was called inactive.

For the compound `CCOP(=S)(OCC)SCSC(C)(C)C`, the compound was called inactive.

As for `O=C(NC(=O)c1cc(F)c(F)cc1Cl)Nc1cc(F)ccc1N1CCC(C(=O)O)CC1`, the result was inactive.

Turning to `CC(c1ccc(O)cc1)(c1ccc(O)cc1)c1ccc(O)cc1`, the AC50 is 11.1 µM (active).

Turning to `ClC(Cl)=C(c1ccc(Cl)cc1)c1ccc(Cl)cc1`, the compound was called inactive and the concentration at half-maximal activity (AC50) was 150 µM (active).

As usually defined, the AC50 is the concentration giving half of the maximal activity seen.
